About 3,700 (1%) of roughly 370,000 compounds were called active.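 The calls were made as follows: active = activation above the mean over all tested compounds plus 3 SD (cut at about 0.9% in these data); inactive = the rest.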 For the sample, actives were picked, then their nearest neighbours and some compounds at random.

The subject of this assay is Nuclear hormone receptor DAF-12 (Strongyloides stercoralis). Description: ssDAF-12 driven luciferase reporter activation – cell-based, luminescence, HEK293, GRIP1 co-expression, lit1-tk-luc, primary screen (AID 652126).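 Also: 0% = DMSO-only wells and 100% = 3 µM delta7-dafachronic acid wells.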 The note with it: HEK293 ssDAF-12/GRIP1 lit1-tk-luc reporter, at 6.8 µM, stronger effect = higher value, % of 3 µM dafachronic acid response. (In general: In a reporter assay the amount or activity of a reporter protein is the signal.)
As for `Cc1ccc(S(=O)(=O)/N=C2\C=C(NS(=O)(=O)c3ccc(C)cc3)C(=O)c3ccccc32)cc1`, the activation is -0.8% (inactive).
In the case of `Cn1c(=NC(=O)c2ccco2)sc2cccc(F)c21` it was 2.16% (active).
In the case of `C[C@@H]1CN([C@@H](C)CO)C(=O)c2cccc(NC(=O)Nc3cccc4ccccc34)c2O[C@H]1CN(C)S(=O)(=O)c1ccccc1F` it was -2.39% (inactive).
The figure for `CC(C)CNc1cccc2c1S(=O)(=O)N(Cc1cn(Cc3ccccc3C(F)(F)F)nn1)Cc1ccccc1O2` is -0.93% (inactive); for `Cc1ccc(CCNC(=O)c2ccc3nc4ccccc4c(=O)n3c2)cc1` it is -1.47% (inactive).
For `O=C(CSc1nc2ccccc2n1Cc1ccccc1Cl)N/N=C\c1c[nH]c2ccccc12`, the activation was -0.54% (inactive).
In the case of `COC(=O)[C@H](C(C)C)N(CCc1cn(Cc2ccccc2)nn1)S(=O)(=O)c1ccc(F)cc1Br` it was -1.33% (inactive); in that of `CC(c1c[nH]c2ccccc12)c1c(-c2ccccc2)n(C)c2ccccc12` (stereo not drawn), -0.45% (inactive).
In the case of `COc1ccc([C@H]2OC(=O)C[C@H]2C(=O)N2CCN(c3ccccc3F)CC2)cc1OC` it was -0.67% (inactive); in that of `Fc1ccc2nc(-c3ccccc3)nc(SCc3nnc(-c4ccccc4)o3)c2c1`, 1.48% (active); in that of `O=C(Oc1ccc(-c2nc(-c3ccccn3)no2)cc1)c1ccccc1`, -0.56% (inactive).
The figure for `Cc1ccc(NC(=O)C2(N3CCC3=O)CCCCC2)cc1` is -0.98% (inactive).
`COC(=O)C(NC(C)=O)(Nc1nc2c(s1)CCCC2)C(F)(F)F` (stereo not drawn): the activation is -0.86% (inactive).
In the case of `COc1ccc(S[C@]2(C(=O)N(C)C)CC(=O)N(c3ccc(OC)cc3)[C@@H]2c2ccc(OC)cc2)cc1` it was -1.42% (inactive); in that of `O=c1c2cc([N+](=O)[O-])ccc2nc2n1CCC2`, -0.82% (inactive); in that of `Cc1csc(NC(=O)Nc2ccccc2[N+](=O)[O-])n1`, 2.54% (active).
As to `CCOC(=O)c1cccc(NC(=O)CN(C)S(=O)(=O)c2ccc(-c3cocn3)s2)c1`, the activation is 0.72% (inactive).
The figure for `CCOC(=O)C1CCN(C(=O)C(C)(C)NC(=O)Nc2ccccc2Cl)CC1` is -0.72% (inactive); for `CS(=O)(=O)c1ccccc1C(=O)Nc1ccc2sccc2c1` it is -1.02% (inactive).
The figure for `O=C(C1CCN(S(=O)(=O)c2cnc[nH]2)CC1)N1CCN(Cc2ccc3c(c2)OCO3)CC1` is 1.02% (active); for `O=C(Cn1nc(C(F)(F)F)c2c1CCC2)NCc1ccc(F)cc1` it is -0.8% (inactive); for `CN(C)c1nc(N)nc(CSc2ccccn2)n1` it is -1.25% (inactive).
In the case of `Cc1ccc(C)c(-n2c(SCC(=O)O)nc3sc4c(c3c2=O)CCCC4)c1` it was -1.01% (inactive).
With `Cc1ccc(-c2nnc(SCC(=O)Nc3ccc(Oc4ccccc4)cc3)n2Cc2ccco2)cc1`, the activation was -1.75% (inactive).
On to `CC(C)[C@@H]1NC(=O)c2cc([N+](=O)[O-])cc(I)c2NCCC[C@@H](C(=O)NC(CC(=O)O)C(N)=O)NC(=O)[C@H](CO)NC1=O` (stereo partly drawn), for which the activation was -1.32% (inactive).
The figure for `C=CCN1C(=O)[C@@H](CC(=O)NCCCOCCCC)[C@]2(C(=O)OCC)CCCCC/C=C/12` is -0.98% (inactive); for `O=C(CCCCCN1C(=O)C2C3C=CC(C3)C2C1=O)Nc1ccccc1` (stereo not drawn) it is -1.12% (inactive); for `O=[N+]([O-])c1ccc2oc(-c3cccc(O)c3)nc2c1` it is 3.74% (active).
In the case of `CCCCNC(=O)C[C@H]1C[C@@]2(C(=O)OC)C(=C[C@H](COCc3ccccc3)O[C@@H]2C)N(Cc2ccc(Cl)cc2Cl)C1=O` it was -1.35% (inactive); in that of `CCOC(=O)c1nn(-c2cccc(C)c2)cc1C(=O)c1ccccc1`, -0.86% (inactive).
The figure for `CC(=O)C1(C(=O)Nc2nccs2)CC(c2ccccc2C(F)(F)F)=NO1` (stereo not drawn) is -1.38% (inactive).
Take `CCC(NC(=O)C1C2C=CC3(CN(Cc4ccccc4)C(=O)C13)O2)c1ccccc1` (stereo not drawn): the activation was -1.54% (inactive).
For the compound `O=C(C1CCCN1S(=O)(=O)c1ccccc1)N1CCc2ccccc2C1` (stereo not drawn), the activation was -1.12% (inactive).
The figure for `O=C(CN1CCSCC1)N/N=C/c1ccc(F)cc1F` is -1.01% (inactive).
As to `CN(C)Cc1cn(-c2ccc(-c3noc4c3C(=O)N(CC(=O)N3CCOCC3)CC4)cc2)nn1`, the activation was -0.67% (inactive).
In the case of `NC(=O)CSc1c[nH]c2ccccc12` it was 1.11% (active); in that of `CCC(=O)OCCCN1C(=O)CCC12CCC(c1ccccc1)CC2` (stereo not drawn), -0.68% (inactive); in that of `CCOC(=O)C(NC(=O)CC(C)C)(Nc1sc2c(c1C(N)=O)CCCC2)C(F)(F)F` (stereo not drawn), -0.54% (inactive).
The figure for `O=C(NCCC1=CCCCC1)C1CCN(S(=O)(=O)c2ccc(Cl)s2)CC1` is -0.79% (inactive); for `COc1cc(NC(=O)C2CCCN(S(=O)(=O)c3ccc(C(C)(C)C)cc3)C2)cc(OC)c1` (stereo not drawn) it is -0.79% (inactive).
Regarding `Clc1ccc(Nc2nc(-c3cccs3)cs2)nc1`, the activation was 1.83% (active).
In the case of `Cc1c(C)c(C)c(S(=O)(=O)NCCc2ccccn2)c(C)c1C` it was 0.14% (inactive); in that of `O=C(NCc1ccco1)C1CCCN(S(=O)(=O)c2ccc(Cl)s2)C1` (stereo not drawn), 0% (inactive); in that of `Cn1c(=O)[nH]c(=O)c2c1nc(CN1CCN(c3ccccc3F)CC1)n2CCc1ccccc1`, -1.22% (inactive).
In the case of `CC1(C)N=C(N)NC(Nc2ccc(Cl)cc2)=N1`, the activation is -1.4% (inactive).
Take `Cc1cccc(-n2c(O)c(C=Nc3ccccc3N)c(=O)[nH]c2=O)c1`: the activation is 1.8% (active).
In the case of `NNc1nc2c(Cl)cccc2s1` it was -0.81% (inactive); in that of `COc1ccc2nc(-c3ccccn3)ccc2c1`, 0.98% (active); in that of `CCOC(=O)[C@]12CCCC=C1N(Cc1ccc(OC)cc1)C(=O)[C@@H]2CC(=O)N1CCOCC1`, -0.73% (inactive).
`O=C(c1cccc(C(F)(F)F)c1)N1CC[C@H]2[C@H](CCCN2Cc2cc(F)cc(F)c2)C1`: the activation was -1.1% (inactive).
The figure for `CCS(=O)(=O)c1cc([N+](=O)[O-])c(Sc2ccccc2N)s1` is 0.94% (active); for `CC(C)c1cccc(-c2csc(C(O)c3ccccc3)n2)c1` (stereo not drawn) it is -1.41% (inactive).
The figure for `Cc1nn(-c2ccccc2)c2c1C(c1cccc([N+](=O)[O-])c1)N(c1ccccc1)C(=O)N2` (stereo not drawn) is -2.08% (inactive); for `Cc1ccc(N/C=C/C(=O)c2ccccc2)cc1C` it is 3% (active).
The figure for `N#C/C(=C/c1ccc(Cl)cc1)NC(=O)c1ccccc1` is -1.06% (inactive); for `COc1ccc(-c2cc(-c3nnc(SCC(=O)Nc4cccc5ccccc45)n3N)[nH]n2)cc1` it is -1.73% (inactive).
In the case of `CC(CNC(=O)c1ccc(N)cc1)NC(=O)c1ccc(N)cc1` (stereo not drawn), the activation was -1.71% (inactive).
Regarding `CN(C)CC(=O)N[C@@H]1C[C@@H]2O[C@H](CO)CC[C@@H]2O[C@@H]1CCc1ccc(C#Cc2ccccc2)cc1`, the activation was -1.63% (inactive).
In the case of `CCCC(NC(=O)c1ccco1)c1nc2ccccc2[nH]1` (stereo not drawn) it was -0.66% (inactive); in that of `Cc1cc(C)nc(NS(=O)(=O)c2ccc(N/C=C\C(=O)c3cccs3)cc2)n1`, 1.14% (active); in that of `COCC(=O)N1CCc2ccc(NC(=O)c3ccccc3Cl)cc2C1`, -1.31% (inactive).
In the case of `COC(=O)[C@]12C[C@H](CC(=O)N3CCOCC3)C(=O)N(Cc3ccc(Cl)cc3Cl)C1=C[C@H](C(C)C)O[C@@H]2C1CC1` it was -0.42% (inactive); in that of `COc1ccccc1Cc1c(-c2ccc(Cl)cc2)nc2c3ccccc3ccn12`, 0.62% (inactive); in that of `Cc1ccc(NC(=O)c2cc(C)nn2-c2ccccc2)c(C)c1`, -1.78% (inactive).
In the case of `Cc1ccc(-n2c(COc3ccccc3)nnc2SCC(=O)Nc2ccc3c(c2)OCCO3)cc1` it was -1.43% (inactive); in that of `Cc1ccc(NC(=O)c2cc([N+](=O)[O-])ccc2Cl)c(O)c1`, 1.5% (active).
For the compound `O=C(Nc1ccc2c(c1)CCC2)c1ccc(Br)s1`, the activation is 1.14% (active).
In the case of `COc1ccc(-c2cc(C(=O)NC(C(=O)O)C(C)C)c(C)o2)cc1OC` (stereo not drawn) it was -0.63% (inactive); in that of `COC(=O)[C@]12C[C@H](CC(=O)NCc3cccc4ccccc34)C(=O)N(CCc3ccc(OC)c(OC)c3)C1=C[C@H](C1CCCC1)O[C@@H]2C`, -0.95% (inactive).
In the case of `CN1C(=O)/C(=C\c2cc(Br)cs2)c2ccccc21` it was 1.58% (active).
The figure for `O=C1Nc2ccccc2OC1CC(=O)N1CCCCCCC1` (stereo not drawn) is -0.55% (inactive); for `O=C(CSc1nc2ccccc2nc1N1CCCCC1)N1CCN(S(=O)(=O)c2cccc([N+](=O)[O-])c2)CC1` it is -0.71% (inactive); for `COc1cccc(/C=C/C(=O)Nc2ccc3c(c2)OCCO3)c1` it is -0.84% (inactive).
On to `CCOC(=O)c1c(/N=C/c2cc(C)ccc2O)sc2c1CCC2`, for which the activation was -1.3% (inactive).
In the case of `COc1ccc(C(=O)O/N=C(\N)c2ccccn2)cc1[N+](=O)[O-]` it was 1.15% (active); in that of `COC(=O)[C@]12C[C@H](CC(=O)NCC34CC5CC(CC(C5)C3)C4)C(=O)N(Cc3ccc(Cl)cc3Cl)C1=C[C@H](COCc1ccccc1)O[C@@H]2C`, -0.9% (inactive).
In the case of `C[C@@H](NC(=O)c1ccccc1OCC(=O)Nc1ccc(I)cc1)C(=O)N(C)Cc1ccccc1` it was -1.27% (inactive).
In the case of `CNc1nc(Nc2ccc(C)c(Cl)c2)nc(N)c1[N+](=O)[O-]` it was 2.25% (active).
For `O=C(Cn1c(-c2ccc(Cl)cc2)noc1=O)N1CCN(c2ccccc2F)CC1`, the activation was -0.84% (inactive).
In the case of `O=C1NC(Nc2nc3ccccc3s2)(C(F)(F)F)C(=O)N1C1CCCCC1` (stereo not drawn) it was -1.03% (inactive); in that of `COC(=O)c1cc(S(=O)(=O)N2CCN(C(=O)C3CCCO3)CC2)cn1C` (stereo not drawn), -1.3% (inactive); in that of `Clc1ccc(Nc2ccc3ccccc3n2)cc1`, 2.58% (active).
As for `NC(=O)C1(N2CCCCC2)CCN(C(=O)c2ccc(C#Cc3ccccc3)o2)CC1`, the activation was -1.3% (inactive).
The figure for `COc1ccccc1NC(=O)c1c(Br)cnn1C` is -1.57% (inactive).
In the case of `COC(=O)c1sccc1NC(=O)c1ccc(Cl)cc1` it was 0.94% (active); in that of `Cc1cccc(-n2nc3c(c2NC(=O)c2cc4ccccc4o2)CS(=O)(=O)C3)c1`, -0.31% (inactive).
In the case of `CCCCCN1CCCCC(NC(=O)C(C)CCC)C1=O` (stereo not drawn) it was -1.23% (inactive); in that of `O=C(CSc1nc2sc3c(c2c(=O)n1-c1ccccc1)CCCC3)NN=Cc1ccc(OCc2ccccc2)cc1`, -0.96% (inactive); in that of `OCCC1CN(Cc2cccn2-c2nccs2)CCN1CCc1ccccc1` (stereo not drawn), 1.5% (active).
For the compound `O=C(OC12CCCN(C1)/C(=C/c1cccnc1)C2)C1CCCC1` (stereo not drawn), the activation is -1.43% (inactive).
Consider `COc1ccc(-c2csc(C(O)c3cccc(Cl)c3)n2)cn1` (stereo not drawn), for which the activation was -1.06% (inactive).
With `Cc1ccc(C(=O)C2CCN(CC(=O)NCCC(C)C)CC2)cc1`, the activation is -1.67% (inactive).
The figure for `C=CCNc1nc(Nc2ccc(Cl)cc2)nc(OC)n1` is -0.26% (inactive).
